From PubChem BioAssay (Tox21)
Unmarked numbers belong to inactive results. Records with an inconclusive call do not appear. Entries that show only a call come without a potency. Calls of active or inactive are those of the source. Calls come from the whole dose curve; as a rule, active = well fitted curve in the direction sought with a large enough effect in the repeat runs; inconclusive = weak or mixed curves; inactive = no such curve, though single readings can be large; an effect the other way counts as inactive or inconclusive.

Tests used:
[1] = qHTS RealTime-Glo MT Cell Viability Assay in HEK293 cells - 40 hour (AID 1224874); settings: RealTime-Glo luminescence; max response: stronger effect = lower value; note: nearly all actives have a fitted effect of over 50% in size; note: potency is the fitted concentration of half-maximal effect
Procedure, shortened: (§1)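 HEK293 + NanoLuc + prosubstrate, 600 cells/well; 5 h, 37 C/5% CO2; compound 23 nL in DMSO by pintool; 37 C; luminescence read at 0, 8, 16, 24, 32 and 40 h time points.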

[2] = A CellTox Green Cytotoxicity Assay to monitor cytotoxicity in HEK293 cells - 24 hour (AID 1224875); note: nearly all actives have a fitted effect of over 45% in size; note: potency is the fitted concentration of half-maximal effect
Procedure, shortened: (§2)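 Tox21 screen in HEK293: membrane-impermeant cyanine dye fluoresces on binding dead-cell DNA; compound pinned 5 h post-seeding, plates held at 37 C, signal read repeatedly through 40 h.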

[3] = A CellTox Green Cytotoxicity Assay to monitor cytotoxicity in HepG2 cells - 16 hour (AID 1224876); note: nearly all actives have a fitted effect of over 45% in size; note: potency is the fitted concentration of half-maximal effect
Procedure, shortened: (§3)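 Measurements at 0, 8, 16, 24, 32 and 40 h of treatment captured CellTox Green fluorescence in HepG2 cells that had been co-plated with reagent and preincubated 5 h at 37 C/5% CO2.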

[4] = qHTS RealTime-Glo MT Cell Viability Assay in HepG2 cells - 32 hour (AID 1224877); note: nearly all actives have a fitted effect of over 55% in size
Procedure, shortened: (§4)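 Cells + NanoLuc/prosubstrate dispensed (600 cells/well) → 5 h at 37 C/5% CO2 → compounds in DMSO transferred → 40 h incubation at 37 C, luminescence read at 0, 8, 16, 24, 32, 40 h.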

[5] = A CellTox Green Cytotoxicity Assay to monitor cytotoxicity in HepG2 cells - 24 hour (AID 1224878); note: nearly all actives have a fitted effect of over 45% in size; note: potency is the fitted concentration of half-maximal effect
Procedure, shortened: as §3

[6] = A CellTox Green Cytotoxicity Assay to monitor cytotoxicity in HepG2 cells - 40 hour (AID 1224879); note: nearly all actives have a fitted effect of over 40% in size; note: potency is the fitted concentration of half-maximal effect
Procedure, shortened: as §3

[7] = qHTS RealTime-Glo MT Cell Viability Assay in HEK293 cells - 0 hour (AID 1224880); note: nearly all actives have a fitted effect of over 45% in size; note: potency is the fitted concentration of half-maximal effect
Procedure, shortened: as §1

[8] = A CellTox Green Cytotoxicity Assay to monitor cytotoxicity in HEK293 cells - 32 hour (AID 1224881); note: nearly all actives have a fitted effect of over 40% in size; note: potency is the fitted concentration of half-maximal effect
Procedure, shortened: as §2

[9] = A CellTox Green Cytotoxicity Assay to monitor cytotoxicity in HepG2 cells - 0 hour (AID 1224882); note: nearly all actives have a fitted effect of over 35% in size
Procedure, shortened: as §3

[10] = A CellTox Green Cytotoxicity Assay to monitor cytotoxicity in HepG2 cells - 32 hour (AID 1224883); note: nearly all actives have a fitted effect of over 50% in size; note: potency is the fitted concentration of half-maximal effect
Procedure, shortened: as §3

[11] = qHTS RealTime-Glo MT Cell Viability Assay in HepG2 cells - 16 hour (AID 1224885); note: nearly all actives have a fitted effect of over 50% in size
Procedure, shortened: as §4

[12] = qHTS RealTime-Glo MT Cell Viability Assay in HEK293 cells - 24 hour (AID 1224886); note: nearly all actives have a fitted effect of over 50% in size; note: potency is the fitted concentration of half-maximal effect
Procedure, shortened: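 Tox21 10K qHTS, HEK293, 600 cells/well, RealTime-Glo reagent co-dispensed with cells; 5 h preincubation, compound by pintool, 37 C, luminescence at 0–40 h.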

[13] = qHTS RealTime-Glo MT Cell Viability Assay in HEK293 cells - 8 hour (AID 1224887); note: nearly all actives have a fitted effect of over 50% in size; note: potency is the fitted concentration of half-maximal effect
Procedure, shortened: as §1

[14] = A CellTox Green Cytotoxicity Assay to monitor cytotoxicity in HEK293 cells - 16 hour (AID 1224888); note: nearly all actives have a fitted effect of over 35% in size
Procedure, shortened: as §2

[15] = qHTS RealTime-Glo MT Cell Viability Assay in HepG2 cells - 0 hour (AID 1224889); note: nearly all actives have a fitted effect of over 50% in size
Procedure, shortened: as §4

[16] = A CellTox Green Cytotoxicity Assay to monitor cytotoxicity in HepG2 cells - 8 hour (AID 1224890); note: nearly all actives have a fitted effect of over 45% in size
Procedure, shortened: as §3

[17] = qHTS assay to identify small molecule antagonists of the estrogen receptor alpha (ER-alpha) signaling pathway using the BG1 cell line in the presence of 0.1 nM 17-beta-estradiol - cell viability counter screen (AID 1259241); note: nearly all actives have a fitted effect of over 40% in size
Procedure, shortened: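 Measures cytotoxicity alongside the ER-alpha antagonist readout: VM7Luc4E2 cells, charcoal-stripped serum, 0.1 nM 17beta-estradiol final, 22 hr compound incubation at 37C, CellTiter-Fluor fluorescence.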

[18] = qHTS assay to identify small molecule antagonists of the androgen receptor (AR) signaling pathway using the MDA cell line in the presence of 0.5 nM R1881 - cell viability counter screen (AID 1259242); note: nearly all actives have a fitted effect of over 45% in size
Procedure, shortened: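 Concentration-response screen of compounds for toxicity in MDA-kb2 reporter cells: 16 hr at 37C with 0.5 nM R1881, endpoint live-cell protease fluorescence measured in the reporter wells.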

[19] = A CellTox Green Cytotoxicity Assay to monitor cytotoxicity in HEK293 cells - 8 hour (AID 1224884); note: nearly all actives have a fitted effect of over 35% in size
Procedure, shortened: as §2

[20] = target: Androgen receptor (Homo sapiens) (UniProt P10275); test: qHTS assay to identify small molecule antagonists of the androgen receptor (AR) signaling pathway using the MDA cell line in the presence of 0.5 nM R1881 (AID 1259243); note: nearly all actives have a fitted effect of over 50% in size; note: potency is the fitted concentration of half-maximal effect
Procedure, shortened: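 With R1881 held at 0.5 nM (final), compound effects on MMTV-luciferase expression in MDA-kb2 cells were scored by luminescence after a 16 hr, 37C incubation.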

Chain of Androgen receptor (Homo sapiens) (P10275 whole entry, looked up): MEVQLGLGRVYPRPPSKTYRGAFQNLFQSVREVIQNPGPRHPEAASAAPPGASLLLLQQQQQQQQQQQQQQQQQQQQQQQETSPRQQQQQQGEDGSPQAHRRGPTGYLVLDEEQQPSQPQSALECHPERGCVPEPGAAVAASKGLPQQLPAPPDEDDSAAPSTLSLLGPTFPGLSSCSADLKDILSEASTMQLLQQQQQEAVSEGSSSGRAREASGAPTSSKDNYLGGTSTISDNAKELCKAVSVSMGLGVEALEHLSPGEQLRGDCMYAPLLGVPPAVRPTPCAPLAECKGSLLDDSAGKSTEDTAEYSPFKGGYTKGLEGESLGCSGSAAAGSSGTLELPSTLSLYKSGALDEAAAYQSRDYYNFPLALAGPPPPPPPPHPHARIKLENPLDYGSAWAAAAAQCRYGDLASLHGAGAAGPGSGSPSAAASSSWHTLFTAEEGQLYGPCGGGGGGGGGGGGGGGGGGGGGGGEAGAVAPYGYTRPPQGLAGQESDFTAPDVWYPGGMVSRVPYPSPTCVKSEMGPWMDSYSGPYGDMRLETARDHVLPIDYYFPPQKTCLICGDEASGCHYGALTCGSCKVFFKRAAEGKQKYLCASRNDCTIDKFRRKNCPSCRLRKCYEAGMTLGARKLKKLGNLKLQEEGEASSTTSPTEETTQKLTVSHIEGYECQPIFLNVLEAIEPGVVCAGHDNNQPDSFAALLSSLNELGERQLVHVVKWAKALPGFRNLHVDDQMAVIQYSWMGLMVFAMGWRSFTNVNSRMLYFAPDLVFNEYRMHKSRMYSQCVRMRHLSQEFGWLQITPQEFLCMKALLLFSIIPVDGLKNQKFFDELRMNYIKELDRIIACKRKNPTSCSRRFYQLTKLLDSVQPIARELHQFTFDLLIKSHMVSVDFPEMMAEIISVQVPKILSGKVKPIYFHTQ

Compound: CCCCCCCCCCCCCCCC(=O)OC/C=C(C)/C=C/C=C(C)/C=C/C1=C(C)CCCC1(C)C
- max response [1]: -5.46%
- Potency [2]: inactive
- Potency [3]: inactive
- Potency [4]: inactive
- Potency [5]: inactive
- Potency [6]: inactive
- Potency [7]: inactive
- Potency [8]: inactive
- Potency [9]: inactive
- Potency [10]: inactive
- Potency [11]: inactive
- Potency [12]: inactive
- Potency [13]: inactive
- Potency [14]: inactive
- Potency [15]: inactive
- Potency [16]: inactive
- Potency [17]: inactive
- Potency [18]: inactive

Compound: CCCCCCc1ccc(N)cc1
- max response [1]: 4.72%
- Potency [2]: inactive
- Potency [3]: 49 µM (active)
- Potency [4]: inactive
- Potency [5]: 49 µM (active)
- Potency [6]: 49 µM (active)
- Potency [7]: inactive
- Potency [8]: inactive
- Potency [9]: inactive
- Potency [10]: 49 µM (active)
- Potency [19]: inactive
- Potency [11]: inactive
- Potency [12]: inactive
- Potency [14]: inactive
- Potency [15]: inactive
- Potency [17]: inactive
- Potency [18]: inactive
- Potency [20]: inactive

Compound: O=C1[C@H](CC[C@H](O)c2ccc(F)cc2)[C@@H](c2ccc(O)cc2)N1c1ccc(F)cc1
- Potency [1]: 19 µM (active)
- Potency [2]: inactive
- Potency [3]: inactive
- Potency [4]: inactive
- Potency [5]: inactive
- Potency [6]: inactive
- Potency [7]: inactive
- Potency [8]: inactive
- Potency [9]: inactive
- Potency [10]: inactive
- Potency [19]: inactive
- Potency [11]: inactive
- Potency [12]: 23.9 µM (active)
- Potency [14]: inactive
- Potency [15]: inactive
- Potency [16]: inactive
- Potency [18]: inactive

Compound: CC(=O)N(O)CCCCCNC(=O)CCC(=O)N(O)CCCCCNC(=O)CCC(=O)N(O)CCCCCN
- Potency [1]: 21.3 µM (active)
- Potency [2]: inactive
- Potency [3]: inactive
- Potency [4]: inactive
- Potency [5]: inactive
- Potency [6]: inactive
- Potency [7]: inactive
- Potency [8]: inactive
- Potency [9]: inactive
- Potency [10]: inactive
- Potency [19]: inactive
- Potency [11]: inactive
- Potency [13]: inactive
- Potency [14]: inactive
- Potency [15]: inactive
- Potency [16]: inactive
- Potency [17]: inactive
- Potency [18]: inactive
- Potency [20]: inactive

Compound: CCCCOC(O)CC (stereo unspecified)
- max response [1]: 3%
- Potency [2]: inactive
- Potency [3]: inactive
- Potency [4]: inactive
- Potency [5]: inactive
- Potency [6]: inactive
- Potency [7]: inactive
- Potency [8]: inactive
- Potency [9]: inactive
- Potency [10]: inactive
- Potency [11]: inactive
- Potency [12]: inactive
- Potency [13]: inactive
- Potency [14]: inactive
- Potency [15]: inactive
- Potency [16]: inactive
- Potency [17]: inactive
- Potency [18]: inactive
- Potency [20]: inactive

Compound: CCCCCC(CO)CCC (stereo unspecified)
- max response [1]: 1.02%
- Potency [2]: inactive
- Potency [3]: inactive
- Potency [4]: inactive
- Potency [5]: inactive
- Potency [6]: inactive
- Potency [7]: inactive
- Potency [8]: inactive
- Potency [9]: inactive
- Potency [10]: inactive
- Potency [19]: inactive
- Potency [11]: inactive
- Potency [12]: inactive
- Potency [13]: inactive
- Potency [14]: inactive
- Potency [15]: inactive
- Potency [16]: inactive
- Potency [18]: inactive

Compound: O=C(/C=C/c1ccc(O)c(O)c1)O[C@@H]1C[C@](O)(C(=O)O)C[C@@H](O)[C@H]1O
- max response [1]: -3.27%
- Potency [2]: inactive
- Potency [3]: inactive
- Potency [4]: inactive
- Potency [5]: inactive
- Potency [6]: inactive
- Potency [7]: inactive
- Potency [8]: inactive
- Potency [9]: inactive
- Potency [10]: inactive
- Potency [11]: inactive
- Potency [12]: inactive
- Potency [13]: inactive
- Potency [14]: inactive
- Potency [15]: inactive
- Potency [16]: inactive
- Potency [17]: inactive
- Potency [18]: inactive

Compound: CCCCCCCCCC=O
- max response [1]: 7.4%
- Potency [2]: inactive
- Potency [3]: inactive
- Potency [4]: inactive
- Potency [5]: inactive
- Potency [6]: inactive
- Potency [7]: inactive
- Potency [8]: inactive
- Potency [9]: inactive
- Potency [10]: inactive
- Potency [11]: inactive
- Potency [12]: inactive
- Potency [13]: inactive
- Potency [14]: inactive
- Potency [15]: inactive
- Potency [16]: inactive
- Potency [17]: inactive
- Potency [18]: inactive

Compound: c1ccc(CNCc2ccccc2)cc1
- max response [1]: -7.12%
- Potency [2]: inactive
- Potency [3]: inactive
- Potency [4]: inactive
- Potency [5]: inactive
- Potency [6]: inactive
- Potency [7]: inactive
- Potency [8]: inactive
- Potency [9]: inactive
- Potency [10]: inactive
- Potency [11]: inactive
- Potency [12]: inactive
- Potency [13]: inactive
- Potency [14]: inactive
- Potency [15]: inactive
- Potency [16]: inactive
- Potency [17]: inactive
- Potency [18]: inactive

Compound: CCCCC(CC)(CO)CO
- max response [1]: -0.853%
- Potency [2]: inactive
- Potency [3]: inactive
- Potency [4]: inactive
- Potency [5]: inactive
- Potency [6]: inactive
- Potency [7]: inactive
- Potency [8]: inactive
- Potency [9]: inactive
- Potency [10]: inactive
- Potency [11]: inactive
- Potency [12]: inactive
- Potency [13]: inactive
- Potency [14]: inactive
- Potency [15]: inactive
- Potency [16]: inactive
- Potency [17]: inactive
- Potency [18]: inactive

Compound: CC(C)CCCCCCOC(=O)c1ccc(C(=O)OCCCCCCC(C)C)c(C(=O)OCCCCCCC(C)C)c1
- max response [1]: -0.306%
- Potency [2]: inactive
- Potency [3]: inactive
- Potency [4]: inactive
- Potency [5]: inactive
- Potency [6]: inactive
- Potency [7]: inactive
- Potency [8]: inactive
- Potency [9]: inactive
- Potency [10]: inactive
- Potency [11]: inactive
- Potency [12]: inactive
- Potency [13]: inactive
- Potency [14]: inactive
- Potency [15]: inactive
- Potency [16]: inactive
- Potency [17]: inactive
- Potency [18]: inactive

Compound: Cc1cc(O)ccc1N
- Potency [1]: 43.9 µM (active)
- Potency [2]: 34.9 µM (active)
- Potency [3]: inactive
- Potency [4]: inactive
- Potency [5]: inactive
- Potency [6]: inactive
- Potency [7]: 12.4 µM (active)
- Potency [8]: 34.9 µM (active)
- Potency [9]: inactive
- Potency [10]: inactive
- Potency [19]: inactive
- Potency [11]: inactive
- Potency [12]: 55.3 µM (active)
- Potency [13]: 43.9 µM (active)
- Potency [14]: inactive
- Potency [15]: inactive
- Potency [16]: inactive
- Potency [20]: 43.5 µM (active)

Compound: Oc1ccc(O)c2c(O)cccc12
- max response [1]: -0.428%
- Potency [2]: inactive
- Potency [3]: inactive
- Potency [4]: inactive
- Potency [5]: inactive
- Potency [6]: inactive
- Potency [7]: inactive
- Potency [8]: inactive
- Potency [9]: inactive
- Potency [10]: inactive
- Potency [19]: inactive
- Potency [11]: inactive
- Potency [12]: inactive
- Potency [14]: inactive
- Potency [15]: inactive
- Potency [16]: inactive
- Potency [17]: inactive
- Potency [18]: inactive

Compound: COc1ccc(OC)c(OC)c1
- max response [1]: 15.8%
- Potency [2]: inactive
- Potency [3]: inactive
- Potency [4]: inactive
- Potency [5]: inactive
- Potency [6]: inactive
- Potency [7]: inactive
- Potency [8]: inactive
- Potency [9]: inactive
- Potency [10]: inactive
- Potency [11]: inactive
- Potency [12]: inactive
- Potency [13]: inactive
- Potency [14]: inactive
- Potency [15]: inactive
- Potency [16]: inactive
- Potency [17]: inactive
- Potency [18]: inactive

Compound: CN(C)CC[C@@H](c1ccc(Br)cc1)c1ccccn1
- max response [1]: -14.2%
- Potency [2]: inactive
- Potency [3]: inactive
- Potency [4]: inactive
- Potency [5]: inactive
- Potency [6]: inactive
- Potency [7]: inactive
- Potency [8]: inactive
- Potency [9]: inactive
- Potency [10]: inactive
- Potency [19]: inactive
- Potency [11]: inactive
- Potency [13]: inactive
- Potency [14]: inactive
- Potency [15]: inactive
- Potency [16]: inactive
- Potency [17]: inactive
- Potency [18]: inactive
